Test results published in PubChem BioAssay (NCATS).
Results filed as inconclusive are left out. Activity calls are given as the source filed them. The call rests on the fitted dose curve; in most records, active means well fitted curve in the direction sought with a large enough effect; inconclusive means small, poorly fitted or top-dose-only effect, or another doubt; inactive means no such curve, though single readings can be large; an effect the other way counts as inactive or inconclusive.

Legend:
[1] = qHTS of pediatric cancer cell lines to identify multiple opportunities for drug repurposing: Primary screen for NB-EBc1 cells (AID 1347095);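 further: plate controls were DMSO neutral control for no effect and bortezomib for full effect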
How it was run: (§1)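 Plated cells (500-1,000 per well, growth media) were allowed to settle for 5 hours, treated with compound dilutions for 48 hours, then lysed with CellTiter-Glo for 15 min at room temperature before luminescence reading.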

[2] = qHTS of pediatric cancer cell lines to identify multiple opportunities for drug repurposing: Primary screen for U-2 OS cells (AID 1347096);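 further: plate controls were DMSO wells for no effect and bortezomib positive control wells for full effect; nearly all actives have a fitted effect of over 50% in size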
How it was run: (§2)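 Cells (500-1,000/well) rested 5 h, then received compounds for 48 h; metabolically active cells were measured by CellTiter-Glo luminescence. Final concentrations spanned up to 46 µM (MIPE, 11-point) or 0.59 nM-46 µM (NPC, 8-point) in primary screens, 11-point in follow-ups.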

[3] = qHTS of pediatric cancer cell lines to identify multiple opportunities for drug repurposing: Primary screen for Saos-2 cells (AID 1347097); further: on the % scale 0 is the no-effect control and ±100 the full control effect; nearly all actives have a fitted effect of over 40% in size
How it was run: as §1

[4] = qHTS of pediatric cancer cell lines to identify multiple opportunities for drug repurposing: Primary screen for SK-N-SH cells (AID 1347098);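 further: DMSO served as neutral control and bortezomib at 2.3 µM as positive control; on the % scale 0 is the no-effect control and ±100 the full control effect; nearly all actives have a fitted effect of over 65% in size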
How it was run: as §2

[5] = qHTS of pediatric cancer cell lines to identify multiple opportunities for drug repurposing: Primary screen for NB1643 cells (AID 1347099); further: nearly all actives have a fitted effect of over 50% in size; further: potency means the concentration at half of the fitted maximal effect;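 on activity change, negative = cytotoxic: plate controls were DMSO neutral control for no effect and bortezomib positive control for full effect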
How it was run: as §1

[6] = qHTS of pediatric cancer cell lines to identify multiple opportunities for drug repurposing: Primary screen for LAN-5 cells (AID 1347100);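 further: plate controls were DMSO neutral control for no effect and bortezomib positive control for full effect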
How it was run: as §2

[7] = qHTS of pediatric cancer cell lines to identify multiple opportunities for drug repurposing: Primary screen for BT-12 cells (AID 1347101);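 further: plate controls were DMSO for no effect and bortezomib positive control for full effect; nearly all actives have a fitted effect of over 25% in size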
How it was run: as §2

[8] = qHTS of pediatric cancer cell lines to identify multiple opportunities for drug repurposing: Primary screen for Rh18 cells (AID 1347102); further: on the % scale 0 is the no-effect control and ±100 the full control effect; nearly all actives have a fitted effect of over 65% in size
How it was run: as §2

[9] = qHTS of pediatric cancer cell lines to identify multiple opportunities for drug repurposing: Primary screen for MG 63 (6-TG R) cells (AID 1347105); further: on the % scale 0 is the no-effect control and ±100 the full control effect; nearly all actives have a fitted effect of over 50% in size
How it was run: as §1

[10] = qHTS of pediatric cancer cell lines to identify multiple opportunities for drug repurposing: Primary screen for Rh30 cells (AID 1347107); further: series mostly up to about 46 µM; on the % scale 0 is the no-effect control and ±100 the full control effect; nearly all actives have a fitted effect of over 75% in size
How it was run: as §2

[11] = qHTS of pediatric cancer cell lines to identify multiple opportunities for drug repurposing: Primary screen for Rh41 cells (AID 1347108);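 further: series mostly up to about 46 µM; luminescence drop marks cytotoxic hits; nearly all actives have a fitted effect of over 70% in size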
How it was run: as §1

[12] = qHTS of pediatric cancer cell lines to identify multiple opportunities for drug repurposing: Primary screen for OHS-50 cells (AID 1347103);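 further: plate controls were DMSO neutral control for no effect and bortezomib positive control for full effect; nearly all actives have a fitted effect of over 40% in size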
How it was run: as §2

[13] = qHTS of pediatric cancer cell lines to identify multiple opportunities for drug repurposing: Primary screen for RD cells (AID 1347104);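 further: plate controls were DMSO for no effect and bortezomib for full effect; nearly all actives have a fitted effect of over 55% in size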
How it was run: as §1

[14] = qHTS of pediatric cancer cell lines to identify multiple opportunities for drug repurposing: Primary screen for control Hh wild type fibroblast cells (AID 1347106);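 further: series mostly up to about 46 µM; on the % scale 0 is the no-effect control and ±100 the full control effect; a drop in luminescence marks cytotoxicity and a rise apparent proliferation; nearly all actives have a fitted effect of over 55% in size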
How it was run: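 Viability after 48 h compound treatment at 37C, 500-1,000 cells/well, read as ATP luminescence with CellTiter-Glo. Primary screens used 11-point (MIPE, 0.78 nM-46 µM) or 8-point (NPC, 0.59 nM-46 µM) final concentrations; follow-up screens used 11-point dilutions.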

[15] = qHTS of pediatric cancer cell lines to identify multiple opportunities for drug repurposing: Confirmatory screen for NB1643 cells (AID 1347109);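 further: plate controls were DMSO for no effect and bortezomib for full effect; nearly all actives have a fitted effect of over 45% in size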
How it was run: as §2

[16] = qHTS of pediatric cancer cell lines to identify multiple opportunities for drug repurposing: Confirmatory screen for A673 cells (AID 1347110);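 further: potency means the concentration at half of the fitted maximal effect; cells exposed to compound for 48 h before the viability read; nearly all actives have a fitted effect of over 65% in size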
How it was run: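 Viability was read as ATP luminescence (CellTiter-Glo) after 48 h of compound exposure at 37 C in A673 cells seeded at 500-1,000/well. Titrations reached 46 uM final, with 11 points in the confirmatory screen. Concentration-response curves were fitted directly.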

[17] = qHTS of pediatric cancer cell lines to identify multiple opportunities for drug repurposing: Confirmatory screen for SK-N-MC cells (AID 1347111); settings: SK-N-MC cell viability;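 further: potency means the concentration at half of the fitted maximal effect; cells exposed to compound for 48 h before the readout; nearly all actives have a fitted effect of over 70% in size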
How it was run: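 Seed 500-1,000 cells/well; rest 5 h at 37 degrees C. Pin-transfer compounds, 11-point titration. Incubate 48 h. Add CellTiter-Glo, 15 min RT, read luminescence.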

[18] = qHTS of pediatric cancer cell lines to identify multiple opportunities for drug repurposing: Confirmatory screen for BT-12 cells (AID 1347112); further: on the % scale 0 is the no-effect control and ±100 the full control effect; nearly all actives have a fitted effect of over 55% in size
How it was run: as §2

[19] = qHTS of pediatric cancer cell lines to identify multiple opportunities for drug repurposing: Confirmatory screen for LAN-5 cells (AID 1347113); further: nearly all actives have a fitted effect of over 65% in size
How it was run: as §2

[20] = qHTS of pediatric cancer cell lines to identify multiple opportunities for drug repurposing: Confirmatory screen for DAOY cells (AID 1347114)
How it was run: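 Viability measured as metabolically active cells via CellTiter-Glo luminescence following 48 hours of compound exposure, 11-point dilutions in confirmatory testing. 500-1,000 cells/well plated 5 hours before dosing; controls were DMSO and 2.3 µM bortezomib.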

C[N+](C)(C)CCOC(N)=O
inactive: Potency [1] | Potency [2] | Potency [3] | Potency [4] | Potency [5] | Potency [6] | Potency [7] | Potency [8] | Potency [9] | Potency [10] | Potency [11]

NC/C=C/C(=O)O
inactive: Potency [1] | Potency [2] | Potency [3] | Potency [4] | Potency [5] | Potency [6] | Potency [7] | Potency [8] | Potency [12] | Potency [13] | Potency [9] | Potency [10] | Potency [11]

Cc1ccc(=O)n(-c2ccccc2)c1
inactive: Potency [1] | Potency [2] | Potency [3] | Potency [4] | Potency [5] | Potency [6] | Potency [7] | Potency [8] | Potency [12] | Potency [13] | Potency [9] | outcome [14] | Potency [10] | Potency [11]

NC(=O)N1c2ccccc2C=Cc2ccccc21
inactive: Potency [1] | Potency [2] | Potency [3] | Potency [4] | Potency [5] | Potency [6] | Potency [7] | Potency [8] | Potency [12] | Potency [13] | outcome [14] | Potency [11]

CCc1c(C)[nH]c2c1C(=O)C(CN1CCOCC1)CC2 (centres undefined)
inactive: Potency [1] | Potency [2] | Potency [3] | Potency [4] | Potency [5] | Potency [6] | Potency [8] | Potency [12] | Potency [13] | Potency [9] | outcome [14] | Potency [10] | Potency [11]

CC(C)(C)NCC(O)c1cc(O)cc(O)c1 (centres undefined)
inactive: Potency [1] | Potency [2] | Potency [3] | Potency [4] | Potency [5] | Potency [6] | Potency [7] | Potency [8] | Potency [13] | outcome [14] | Potency [10] | Potency [11]

CCn1nc(C(=O)O)c(=O)c2cc3c(cc21)OCO3
inactive: Potency [1] | Potency [2] | Potency [3] | Potency [4] | Potency [5] | Potency [6] | Potency [7] | Potency [8] | Potency [12] | Potency [9] | outcome [14] | Potency [10] | Potency [11]

NC(Cc1ccc(Cl)cc1)C(=O)O (centres undefined)
inactive: activity change, negative = cytotoxic [1] 23.4% [at 0.597 µM] | activity change, negative = cytotoxic [2] 18.1% [at 0.597 µM] | activity change, negative = cytotoxic [3] 1.27% [at 0.597 µM] | activity change, negative = cytotoxic [4] -6.57% [at 0.741 µM] | activity change, negative = cytotoxic [5] 9.7% [at 0.597 µM] | activity change, negative = cytotoxic [6] 0.0057% [at 0.597 µM] | activity change, negative = cytotoxic [7] 7.02% [at 0.745 µM] | activity change, negative = cytotoxic [8] 15.1% [at 0.597 µM] | activity change, negative = cytotoxic [12] 9.59% [at 0.73 µM] | activity change, negative = cytotoxic [9] 9.57% [at 0.597 µM] | activity change, negative = cytotoxic [14] 6.18% [at 0.597 µM] | activity change, negative = cytotoxic [10] 30.5% [at 0.597 µM] | activity change, negative = cytotoxic [11] 28% [at 0.597 µM]

COc1ccc(CN(CCN(C)C)c2ccccn2)cc1
inactive: Potency [1] | Potency [2] | Potency [3] | Potency [4] | Potency [5] | Potency [6] | Potency [8] | Potency [12] | Potency [13] | Potency [9] | Potency [11]

CN/C(=C\[N+](=O)[O-])NCCSCc1ccc(CN(C)C)o1
inactive: Potency [1] | Potency [2] | Potency [3] | Potency [4] | Potency [6] | Potency [7] | Potency [8] | Potency [12] | Potency [9] | outcome [14] | Potency [10] | Potency [15] | Potency [18] | Potency [19] | Potency [20]
active: Potency [5] 37.6 µM | Potency [16] 5.22 µM | Potency [17] 11.7 µM

CN(C)C/C=C(/c1ccc(Br)cc1)c1cccnc1
inactive: Potency [1] | Potency [2] | Potency [3] | Potency [4] | Potency [5] | Potency [6] | Potency [7] | Potency [8] | Potency [13] | Potency [9] | outcome [14] | Potency [10] | Potency [11]

O=C(O)CN(CCOCCOCCN(CC(=O)O)CC(=O)O)CC(=O)O
inactive: activity change, negative = cytotoxic [1] 21.8% [at 0.597 µM] | activity change, negative = cytotoxic [2] 10.9% [at 0.597 µM] | activity change, negative = cytotoxic [3] -2.21% [at 0.597 µM] | activity change, negative = cytotoxic [4] -13% [at 0.741 µM] | activity change, negative = cytotoxic [5] 28.6% [at 0.597 µM] | activity change, negative = cytotoxic [6] 27.7% [at 0.597 µM] | activity change, negative = cytotoxic [7] 8.07% [at 0.745 µM] | activity change, negative = cytotoxic [8] 14.5% [at 0.597 µM] | activity change, negative = cytotoxic [12] 12.9% [at 0.73 µM] | activity change, negative = cytotoxic [13] 10.3% [at 0.597 µM] | activity change, negative = cytotoxic [9] -8.72% [at 0.597 µM] | activity change, negative = cytotoxic [14] 5.93% [at 0.597 µM] | activity change, negative = cytotoxic [10] 25.4% [at 0.597 µM] | activity change, negative = cytotoxic [11] 18.7% [at 0.597 µM]

CCCCNc1ccc(C(=O)OCCN(C)C)cc1
inactive: Potency [1] | Potency [2] | Potency [3] | Potency [4] | Potency [5] | Potency [6] | Potency [7] | Potency [8] | Potency [13] | Potency [9] | outcome [14] | Potency [10] | Potency [11]

NS(=O)(=O)c1cc2c(cc1Cl)NC(C1CC3C=CC1C3)NS2(=O)=O (centres undefined)
inactive: Potency [1] | Potency [2] | Potency [3] | Potency [4] | Potency [5] | Potency [6] | Potency [7] | Potency [8] | outcome [14] | Potency [11]

CN1C(=O)CC[C@H]1c1cccnc1
inactive: Potency [1] | Potency [2] | Potency [3] | Potency [4] | Potency [5] | Potency [6] | Potency [7] | Potency [8] | Potency [12] | Potency [9] | outcome [14] | Potency [10] | Potency [11]

CC(C(=O)O)c1ccc(CC2CCCC2=O)cc1 (centres undefined)
inactive: Potency [1] | Potency [2] | Potency [3] | Potency [4] | Potency [5] | Potency [6] | Potency [7] | Potency [8] | Potency [12] | Potency [13] | Potency [9] | outcome [14] | Potency [11]

CN(C)C(=O)Oc1cccc([N+](C)(C)C)c1
inactive: Potency [1] | Potency [2] | Potency [3] | Potency [4] | Potency [5] | Potency [6] | Potency [7] | Potency [8] | Potency [12] | Potency [9] | Potency [11]

Cc1ccc(/C(=C\CN2CCCC2)c2ccccn2)cc1
inactive: Potency [1] | Potency [2] | Potency [3] | Potency [4] | Potency [5] | Potency [6] | Potency [7] | Potency [8] | Potency [13] | outcome [14] | Potency [10] | Potency [11]
